The campaign covered roughly 360,000 compounds. About 7,500 (2.1%) were called active. Not shown: some 8% with an inconclusive outcome. The entries come from a sample that favours actives as a whole. A number with no mark means an inactive call. Calls come from the whole dose curve; as a rule, active = well fitted cell-killing curve with a large enough effect; inconclusive = small, poorly fitted or top-dose-only effect, or effect the other way, or another doubt; inactive = no such curve, though single readings can be large or run the other way.
assay: qHTS for induction of synthetic lethality in tumor cells producing 2HG: qHTS for the HT-1080-IDH1KD cell line; details: HT-1080 IDH1 knockdown viability, ATP luminescence, 48 h; series mostly up to 46.1 µM; activity, negative = toxicity: at the top concentration;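 for activity, negative = toxicity: 0% = DMSO wells and -100% = cell-free medium wells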
Procedure, shortened: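 Using the IDH1-knockdown HT-1080 line run in the same batch and compound series as the NT line, viability after 48 h at 37 °C was determined by CellTiter-Glo luminescence and expressed as % activity.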
Potency is the fitted concentration of half-maximal effect.

In order of rising “activity, negative = toxicity” value:
1. CCc1nc2c(OCCOc3ccccc3)cccn2c1N(C=O)Cc1ccc(OC)cc1  -76.1%
2. COc1cc(/C=C/C(=O)Nc2ccc(OC)c(S(=O)(=O)N3CCOCC3)c2)ccc1OCC#N  -27.5%
3. O=C(/C=C/c1ccc(N2CCOCC2)cc1)c1ccccc1  -25.3%
4. CCOC(=O)/C(=N\Nc1ccccc1Cl)N(C)C1CCS(=O)(=O)C1 (stereo unspecified)  -25.2%
5. Cc1ccc(Cc2cnc(N)s2)o1  -24.2%
6. CS(=O)(=O)Nc1cccc(C2=NN(C(=O)c3cccc(F)c3)C(c3cccs3)C2)c1 (stereo unspecified)  -23.8%
7. CC(=O)c1ccc(Nc2nc(C(N)c3ccccc3Cl)cs2)cc1 (stereo unspecified)  -21.8%
8. COc1cc2nc(N3CCCN(C)CC3)nc(NC(C)C)c2cc1OC  -17.8%
9. CCc1nc(C)cn1S(=O)(=O)c1cc(OC)c(C)cc1C  -17.7%
10. CCCCCNC(=O)C(c1ccc(OC)cc1)n1c(=O)c(-c2ccccc2)nc2ccccc21 (stereo unspecified)  -17.2%
11. C=CCSC1=C(C#N)C(c2cc(Br)c(O)c(OC)c2)CC(=O)N1 (stereo unspecified)  -15.3%
12. CCn1c(SCc2ccccc2)nc2cc(OC)c(OC)cc2c1=O  -15.2%
13. COc1ccc(CN(C)C(=O)CC(c2ccccc2)c2ccccc2)cc1  -14.7%
14. Nc1nc2c(Br)ccc(Br)c2cc1C(=O)NCCc1ccccc1  -12.4%
15. CC(=O)N(Cc1cc(=O)[nH]c2ccccc12)c1ccc(C)cc1C  -12.4%
16. Cc1ccc(S(=O)(=O)N(Cc2cccc([N+](=O)[O-])c2)C(=O)N2CCN(C)CC2)cc1  -11.9%
17. CN1OC[C@@H]2CN(S(=O)(=O)c3cccc4ccccc34)[C@H](c3ccc(N4CCCCC4)cc3)C[C@@H]21  -11.5%
18. CCCCn1nnnc1C(c1cc2ccccc2o1)N(C)Cc1ccc(Cl)c(Cl)c1 (stereo unspecified)  -11.5%
19. Cc1ccccc1-c1ccc2c(c1)O[C@@H](CN(C)Cc1ccc(C(=O)O)cc1)[C@@H](C)CN([C@H](C)CO)S2(=O)=O  -7.84%
20. C[C@@H]1CN([C@H](C)CO)C(=O)CCCn2nncc2CO[C@@H]1CN(C)S(=O)(=O)c1cccc(C#N)c1  -7.06%
21. Cc1ccc(C(=O)Nc2nc3ccc(Cl)cc3s2)o1  -6.86%
22. COc1ccc(/C=C/C(=O)N2CCCC2)cc1OC  -6.68%
23. CCc1nc2c(OCCOc3ccc(F)cc3)cccn2c1N(C)C(=O)c1ccccc1F  -5.69%
24. Cc1ccc(NC(=S)N(CCN2CCCCC2)Cc2ccco2)cc1C  -5.58%
25. Cc1ccc(NC(=S)N(CCCN2CCC(C)CC2)Cc2ccco2)cc1  -5.45%
26. COc1ccc(COC(=O)NC(C(=O)O)c2ccccc2)cc1 (stereo unspecified)  -4.08%
27. O=Cc1cn(CCOc2ccc(F)cc2)c2ccccc12  -3.73%
28. COCC1CCCCN1C(=O)c1cc(COc2ccc(C)c(C)c2)on1 (stereo unspecified)  -3.35%
29. CC1CN(C(=O)CCC(=O)NCc2cccnc2)c2ccccc2O1 (stereo unspecified)  -2.22%
30. COc1ccc(C(=O)N2CCCCC2c2cc(C(=O)Nc3ccc(F)c(Cl)c3)no2)cc1 (stereo unspecified)  -2.02%
31. COc1ccc(-c2cnc3c(c2)C(=O)N([C@H](C)CO)C[C@@H](C)[C@H](CN(C)Cc2ccccc2)O3)cc1  -1.8%
32. CCc1ccc(NC(=O)Cn2nnc(C(=O)NCc3ccc(OC)cc3)c2N)cc1  -1.58%
33. COc1cc(F)ccc1-c1cc(C(=O)NCC2CCCCC2)[nH]n1  -0.877%
34. Cc1cc(C)c2c(=O)n3c(nc2c1)C(CC(C)C)NC(=O)c1cc2ccccc2cc1-3 (stereo unspecified)  -0.851%
35. CC1CN(C(=O)CCC(=O)NC2CCN(Cc3ccccc3)CC2)c2ccccc2O1 (stereo unspecified)  -0.348%
36. COc1ccc(CN2C(=O)C(CC(=O)NCc3cccc4ccccc34)CC(C(=O)N3CCOCC3)=C2C)cc1 (stereo unspecified)  -0.0224%
37. COc1ccc(C(=O)N2CCCCC2c2cc(C(=O)Nc3ccccc3)no2)cc1 (stereo unspecified)  0%
38. Cc1ccc(N(Cc2cc3ccccc3[nH]c2=O)C(=O)c2cccs2)cc1  0.252%
39. CCC(=O)Nc1ccc2nc(C)n(Cc3ccccc3Cl)c(=O)c2c1  0.259%
40. COc1cccc(C(O)c2ncc(-c3ccc4ccccc4c3)[nH]2)c1 (stereo unspecified)  0.29%
41. CCOc1cc(NC(=O)c2ccccc2C(=O)O)c(OCC)cc1NC(=O)c1ccccc1F  0.297%
42. CCOc1ccc(Cl)cc1-c1cc(C(=O)NCc2cccs2)[nH]n1  0.448%
43. COc1ccc(Br)c(Cn2c(C)c(C(=O)NCc3cccs3)sc2=O)c1  0.492%
44. CC(C)CNC(=O)C1(C)CCCN1C(=O)CSc1ccccc1 (stereo unspecified)  0.548%
45. CNN/C(N=Cc1ccc([N+](=O)[O-])s1)=N\S(=O)(=O)c1cc(C)c(Cl)cc1SCc1ccccc1  0.716%
46. CC(=O)Nc1cccc(Nc2ccc(C#N)cc2)c1  0.812%
47. O=C(COC(=O)c1cc[n+]([O-])cc1)Nc1ccc(Cl)c(C(F)(F)F)c1  0.909%
48. Nc1cc(C(=O)N2CCN(c3ccccc3Cl)CC2)ccc1N1CC2CC(C1)c1cccc(=O)n1C2 (stereo unspecified)  0.978%
49. O=S1(=O)CC(N2CCSCC2)CN1Cc1cn(Cc2cccc(Cl)c2)nn1 (stereo unspecified)  1.27%
50. CCOC(=O)N1CCN(C(=O)C2CCN(S(=O)(=O)c3cc(Cl)ccc3OCC)CC2)CC1  1.79%
51. CC(C)c1nccn1S(=O)(=O)c1cc([N+](=O)[O-])ccc1Cl  2.08%
52. CC1CN(C(=O)c2ccc([N+](=O)[O-])s2)CC(C)O1 (stereo unspecified)  2.25%
53. CC(C)C1Cc2[nH][nH]c(=O)c2C(c2ccc(Cl)cc2)O1 (stereo unspecified)  2.43%
54. Cc1ccc(NC(=O)COC(=O)CN2CCSC2=O)cc1F  2.76%
55. COc1ccc(S(=O)(=O)N2CCC(C(=O)NCCC(=O)NCCc3cccc(F)c3)CC2)cc1  3.72%
56. O=C(OCc1ccccc1)N1CCC2CC1c1ccc(-c3ccc4c(c3)OCO4)cc12 (stereo unspecified)  3.84%
57. CCOCCCn1c(NN)nc2ccccc2c1=O  4.05%
58. CCOC(=O)C1(C)CCCN(C(=O)c2cccc(Cl)c2)C1 (stereo unspecified)  4.06%
59. O=C(NC1CCCC1)C1c2ccccc2OCC(=O)N1Cc1ccccc1 (stereo unspecified)  4.14%
60. COc1ccc(NC(=O)COC(=O)C2COc3ccccc3O2)cc1 (stereo unspecified)  4.67%
61. COC(=O)CSC1=C(C#N)C(c2ccccc2OC)C(C(=O)OC)C(=O)N1 (stereo unspecified)  5.07%
62. CCc1nc(C)ccc1OCC(=O)N(CC)CC  5.18%
63. NC(=O)N1CCCC1C(=O)Nc1ccc(Cl)c(Cl)c1 (stereo unspecified)  5.56%
64. COc1ccc(C(O)c2nc(-c3ccc(OC)nc3)cs2)cc1 (stereo unspecified)  5.6%
65. C=CCn1c(Cn2nnc3ccccc32)nnc1SCC(=O)N/N=C/c1cc(Br)cc(OC)c1O  6.3%
66. O=S1(=O)CCN(C2CCCCCCCCCCC2)CC1  6.35%
67. COc1cc(C(=O)OCCCN2CCOCC2)cc(OC)c1OC  6.61%
68. O=C1NC(O)CCN1C1CC(O)C(CO)O1 (stereo unspecified)  7.01%
69. Cc1ccc(NC(=O)[C@H](Cc2ccccc2)NC(=O)CC[C@H]2O[C@@H](n3ccc(=O)[nH]c3=O)[C@H](O)[C@@H]2O)cc1C  7.02%
70. CSc1ncnc2c1ncn2CCCNCc1ccco1  9.18%
71. COc1ccc(OC)c(CN2C(=O)CCC2(C)c2nnnn2Cc2ccccc2)c1 (stereo unspecified)  9.52%
72. CS(=O)(=O)Nc1ccc(C2=NN(S(C)(=O)=O)C(c3cccs3)C2)cc1 (stereo unspecified)  10.5%
73. Oc1c(Cl)cc(Cl)cc1/C=N/c1ncn[nH]1  11.8%
74. CSc1ncc(Sc2ccccc2)c(C(=O)O)n1  12.7%
75. CC(=O)OCC(C)n1c(=O)c2ccccc2n1C(C)=O (stereo unspecified)  12.7%
76. CCCc1c(C)nc2scc(-c3ccc(Cl)cc3)n2c1=O  13.9%
77. O=C(c1cccc([N+](=O)[O-])c1)N1CCN(Cc2ccccc2)CC1  15.1%
78. CC1(C(=O)O)CCCN(C(=O)/C=C/c2ccccc2)C1 (stereo unspecified)  16.9%
79. CCCC(=O)N1CCC1(C)C(=O)NCc1ccc(SC)cc1 (stereo unspecified)  18.2%

In the case of `CCOc1ccccc1NC(=O)Cn1nnc(C(=O)NCc2cccs2)c1N`, the Potency was 0.411 µM (active).
With `O=C(CC(O)(C(F)(F)F)C(F)(F)F)Nc1ccc(Cl)c(Cl)c1` the Potency was 11.6 µM (active).
With `CCn1c(/C=C/c2ccc([N+](=O)[O-])o2)nc2ccccc2c1=O` the Potency was 2.59 µM (active).
For `O=C(CCl)N(Cc1cccc([N+](=O)[O-])c1)c1cccc(Cl)c1`, the Potency was 4.61 µM (active).
For `CCc1nc(C)cn1S(=O)(=O)c1cc([N+](=O)[O-])ccc1Cl`, the Potency was 3.26 µM (active).
With `COc1ccc(C(CCN(Cc2ccc(OC)c(OC)c2)C(=O)CCl)c2ccccc2)cc1` (stereo unspecified) the Potency was 16.4 µM (active).
For `Cc1ccc(CCC(=O)Nc2ncc(Cc3cc(Cl)ccc3Cl)s2)o1`, the Potency was 1.16 µM (active).
With `O=[N+]([O-])c1ccc(C=Nc2ccc(Cl)cc2Cl)s1` the Potency was 11.2 µM (active).
With `Cc1ccc(N(Cc2cc(=O)[nH]c3ccccc23)C(=O)CCl)cc1` the Potency was 20.6 µM (active).
With `COc1ccc(/C=C/C(=O)Nc2ccc(C34CC5CC(CC(O)(C5)C3)C4)cc2)cc1OC` the Potency was 2.59 µM (active).
For `CCS(=O)(=O)Nc1ccc(C2=NN(C(C)=O)C(c3cccs3)C2)cc1` (stereo unspecified), the Potency was 16.4 µM (active).
With `CCOC(=O)CSC1=C(C#N)C(c2sccc2C)CC(=O)N1` (stereo unspecified) the Potency was 1.41 µM (active).
For `CSc1nc(-c2ccccc2)nc(C(Cl)Cl)n1`, the Potency was 18.4 µM (active).
With `Cc1ccc(NC(=S)N(CCCN2CCCC2)Cc2cccn2Cc2ccc(Cl)cc2)cc1` the Potency was 23.1 µM (active).
With `COc1cc(Br)cc(/C=N/c2ncn[nH]2)c1O` the Potency was 15.8 µM (active).
In the case of `CCC(C)(C)c1ccc(OCC(=O)N(C)C)c(C(C)(C)CC)c1`, the Potency was 20.6 µM (active).
In the case of `CC1CN(C(=O)CCC(=O)NCCCN2CCC(Cc3ccccc3)CC2)c2cc(Cl)ccc2O1` (stereo unspecified), the Potency was 16.4 µM (active).
In the case of `O=c1ccc2c(-c3ccccc3S(=O)(=O)O)c3ccc(O)c(O)c3oc-2c1O`, the Potency was 14.6 µM (active).
For `C=CC(=O)OCCOCCOCCOCCOC(=O)C=C`, the Potency was 23.1 µM (active).
With `CCOC(=O)/C(=N\Nc1cc(Cl)ccc1Cl)N1CCN(C)CC1` the Potency was 20.6 µM (active).
In the case of `CCN1CCN(c2cc3nc(C)n(Cc4ccccc4)c(=O)c3cc2NC(=O)c2ccccc2F)CC1`, the Potency was 20.6 µM (active).
In the case of `Cc1[nH]c(=O)c(C(=O)/C=C/c2ccccc2)c2c1CCCC2`, the Potency was 3.98 µM (active).

Reference: PubChem BioAssay AID686971 (National Center for Advancing Translational Sciences (NCATS), 2013)
